Inhibition data for 11 compounds are collected here from ChEMBL document CHEMBL1961873, “Compounds: GSK PKIS; Assays: Nanosyn kinase panel” (2012).

The target in experiment [1] is Dual specificity protein kinase CLK3 (Homo sapiens) (UniProt P49761). The following applies: at 1 µM.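 Also: each value is the mean inhibition of CLK3.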
Experiment [2] deals with Dual specificity tyrosine-phosphorylation-regulated kinase 1A (Homo sapiens) (UniProt Q13627). The following applies: at 0.1 µM.
For experiment [3] the target is unchanged. The following applies: at 1 µM.
Experiment [4] deals with Dual specificity tyrosine-phosphorylation-regulated kinase 1B (Homo sapiens) (UniProt Q9Y463). As to conditions: at 0.1 µM.
Chain of Dual specificity tyrosine-phosphorylation-regulated kinase 1B (Homo sapiens) (Q9Y463 whole entry, looked up): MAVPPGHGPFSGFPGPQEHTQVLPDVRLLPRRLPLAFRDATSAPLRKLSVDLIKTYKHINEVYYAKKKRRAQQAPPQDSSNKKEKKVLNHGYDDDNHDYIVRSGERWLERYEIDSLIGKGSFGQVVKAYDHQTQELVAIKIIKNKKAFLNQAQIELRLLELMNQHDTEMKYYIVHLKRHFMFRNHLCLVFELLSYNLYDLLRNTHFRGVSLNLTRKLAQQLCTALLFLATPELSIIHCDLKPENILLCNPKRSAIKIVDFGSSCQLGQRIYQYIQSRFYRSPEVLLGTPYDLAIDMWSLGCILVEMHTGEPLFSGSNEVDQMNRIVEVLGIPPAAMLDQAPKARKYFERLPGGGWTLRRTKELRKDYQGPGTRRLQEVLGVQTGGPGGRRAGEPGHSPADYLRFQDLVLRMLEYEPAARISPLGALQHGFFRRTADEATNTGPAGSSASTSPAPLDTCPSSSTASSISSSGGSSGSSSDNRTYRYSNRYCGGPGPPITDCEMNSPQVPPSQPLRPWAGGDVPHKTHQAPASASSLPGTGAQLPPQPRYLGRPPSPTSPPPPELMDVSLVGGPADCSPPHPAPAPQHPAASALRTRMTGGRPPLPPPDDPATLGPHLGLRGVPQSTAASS
For experiment [5] the target is unchanged. The following applies: at 1 µM.
In experiment [6] the target is T1, Dual specificity tyrosine-phosphorylation-regulated kinase 2 (Homo sapiens) (UniProt Q92630).
T1 sequence (whole entry): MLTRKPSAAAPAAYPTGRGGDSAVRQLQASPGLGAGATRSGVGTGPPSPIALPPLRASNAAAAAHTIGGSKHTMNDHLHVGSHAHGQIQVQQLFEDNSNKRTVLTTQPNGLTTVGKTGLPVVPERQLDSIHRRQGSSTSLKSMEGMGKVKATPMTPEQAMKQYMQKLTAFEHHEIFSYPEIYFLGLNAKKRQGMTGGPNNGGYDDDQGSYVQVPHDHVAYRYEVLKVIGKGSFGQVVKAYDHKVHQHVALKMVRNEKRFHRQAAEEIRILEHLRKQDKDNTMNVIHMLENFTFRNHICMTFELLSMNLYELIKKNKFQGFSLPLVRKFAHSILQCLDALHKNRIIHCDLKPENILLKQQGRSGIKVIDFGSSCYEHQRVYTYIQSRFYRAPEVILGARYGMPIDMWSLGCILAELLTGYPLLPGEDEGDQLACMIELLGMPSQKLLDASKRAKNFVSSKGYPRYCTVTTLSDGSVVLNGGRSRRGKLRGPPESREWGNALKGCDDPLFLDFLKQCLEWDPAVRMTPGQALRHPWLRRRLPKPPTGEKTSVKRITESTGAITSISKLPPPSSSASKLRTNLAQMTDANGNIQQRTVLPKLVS
As to conditions: at 0.1 µM.

The target of experiment [7] is T1, Dual specificity tyrosine-phosphorylation-regulated kinase 2 (Homo sapiens). The following applies: at 1 µM.
In experiment [8] the target is Glycogen synthase kinase-3 alpha (Homo sapiens) (UniProt P49840). The following applies: at 0.1 µM.
Chain of Glycogen synthase kinase-3 alpha (Homo sapiens) (P49840 2-483 limits assumed): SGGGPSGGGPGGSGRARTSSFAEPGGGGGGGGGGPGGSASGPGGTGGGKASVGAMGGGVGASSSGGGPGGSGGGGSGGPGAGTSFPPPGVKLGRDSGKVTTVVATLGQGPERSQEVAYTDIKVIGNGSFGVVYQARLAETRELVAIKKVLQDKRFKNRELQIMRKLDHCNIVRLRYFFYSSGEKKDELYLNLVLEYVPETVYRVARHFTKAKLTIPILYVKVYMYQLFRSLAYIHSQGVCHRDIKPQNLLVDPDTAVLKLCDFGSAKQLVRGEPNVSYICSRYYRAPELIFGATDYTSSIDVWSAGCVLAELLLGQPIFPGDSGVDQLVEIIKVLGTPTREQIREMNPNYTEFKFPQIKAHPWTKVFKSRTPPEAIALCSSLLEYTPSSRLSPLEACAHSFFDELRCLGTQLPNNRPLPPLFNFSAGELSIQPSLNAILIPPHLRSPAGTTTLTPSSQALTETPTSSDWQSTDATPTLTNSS
The target is the same in experiment [9]. The following applies: at 1 µM.
Experiment [10] addresses Glycogen synthase kinase-3 beta (Homo sapiens) (UniProt P49841). The following applies: at 0.1 µM.
The target is the same in experiment [11]. As to conditions: at 1 µM.
The target of experiment [12] is Homeodomain-interacting protein kinase 1 (Homo sapiens) (UniProt Q86Z02). The following applies: at 0.1 µM.
Chain of Homeodomain-interacting protein kinase 1 (Homo sapiens) (Q86Z02 whole entry, looked up): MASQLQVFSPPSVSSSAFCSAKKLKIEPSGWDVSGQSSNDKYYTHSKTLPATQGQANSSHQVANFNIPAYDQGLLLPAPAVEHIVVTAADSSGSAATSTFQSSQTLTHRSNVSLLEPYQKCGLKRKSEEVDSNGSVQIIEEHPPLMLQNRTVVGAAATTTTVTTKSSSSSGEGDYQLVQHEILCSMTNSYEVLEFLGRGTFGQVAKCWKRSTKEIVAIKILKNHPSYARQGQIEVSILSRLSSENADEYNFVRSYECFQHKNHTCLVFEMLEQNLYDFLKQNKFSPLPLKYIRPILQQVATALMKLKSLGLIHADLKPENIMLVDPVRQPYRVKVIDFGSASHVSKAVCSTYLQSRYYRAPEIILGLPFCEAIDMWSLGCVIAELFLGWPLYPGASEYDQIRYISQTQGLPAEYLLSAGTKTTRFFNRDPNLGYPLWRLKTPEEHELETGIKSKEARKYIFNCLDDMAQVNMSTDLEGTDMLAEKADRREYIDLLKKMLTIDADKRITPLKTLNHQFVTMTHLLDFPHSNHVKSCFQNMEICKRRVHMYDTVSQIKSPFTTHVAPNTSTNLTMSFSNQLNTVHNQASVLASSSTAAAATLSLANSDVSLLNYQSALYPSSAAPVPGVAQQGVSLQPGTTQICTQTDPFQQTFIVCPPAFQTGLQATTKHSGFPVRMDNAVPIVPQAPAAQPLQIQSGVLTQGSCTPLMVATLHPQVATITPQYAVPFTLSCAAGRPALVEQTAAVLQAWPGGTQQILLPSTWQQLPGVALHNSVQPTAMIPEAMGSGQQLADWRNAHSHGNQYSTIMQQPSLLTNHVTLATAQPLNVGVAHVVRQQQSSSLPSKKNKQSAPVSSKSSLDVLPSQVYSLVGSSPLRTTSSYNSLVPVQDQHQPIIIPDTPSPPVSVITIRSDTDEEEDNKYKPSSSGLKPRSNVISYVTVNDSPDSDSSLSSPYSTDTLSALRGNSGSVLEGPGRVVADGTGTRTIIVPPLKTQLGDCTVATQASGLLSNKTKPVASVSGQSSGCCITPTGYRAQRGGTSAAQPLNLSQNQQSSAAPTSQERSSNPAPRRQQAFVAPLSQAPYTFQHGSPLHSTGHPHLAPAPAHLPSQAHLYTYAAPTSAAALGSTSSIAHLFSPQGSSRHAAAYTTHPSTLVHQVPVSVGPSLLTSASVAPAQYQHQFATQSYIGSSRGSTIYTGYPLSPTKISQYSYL
Experiment [13] shares this target. The following applies: at 1 µM.
Experiment [14] has as its target T2, Homeodomain-interacting protein kinase 4 (Homo sapiens) (UniProt Q8NE63).
T2 sequence (whole entry): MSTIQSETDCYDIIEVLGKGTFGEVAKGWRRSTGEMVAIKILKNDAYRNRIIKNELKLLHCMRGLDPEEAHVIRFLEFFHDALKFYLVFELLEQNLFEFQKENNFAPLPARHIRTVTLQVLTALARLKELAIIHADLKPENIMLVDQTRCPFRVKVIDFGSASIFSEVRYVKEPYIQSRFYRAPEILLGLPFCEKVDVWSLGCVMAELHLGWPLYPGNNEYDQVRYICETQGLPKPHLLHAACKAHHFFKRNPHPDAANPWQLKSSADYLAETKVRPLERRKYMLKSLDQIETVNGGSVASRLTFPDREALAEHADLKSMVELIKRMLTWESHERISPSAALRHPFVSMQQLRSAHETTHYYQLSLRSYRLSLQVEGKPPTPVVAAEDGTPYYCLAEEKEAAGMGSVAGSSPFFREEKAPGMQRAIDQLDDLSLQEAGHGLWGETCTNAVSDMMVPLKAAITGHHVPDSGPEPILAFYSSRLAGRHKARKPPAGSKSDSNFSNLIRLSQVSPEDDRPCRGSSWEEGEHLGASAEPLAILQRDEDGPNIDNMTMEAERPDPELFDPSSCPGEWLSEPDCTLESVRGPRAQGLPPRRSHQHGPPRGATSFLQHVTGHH
The following applies: at 0.1 µM.

The target in experiment [15] is T2, Homeodomain-interacting protein kinase 4 (Homo sapiens). As to conditions: at 1 µM.
In experiment [16] the target is Mitogen-activated protein kinase 9 (Homo sapiens) (UniProt P45984). The following applies: at 0.1 µM.
Chain of Mitogen-activated protein kinase 9 (Homo sapiens) (P45984 whole entry, looked up): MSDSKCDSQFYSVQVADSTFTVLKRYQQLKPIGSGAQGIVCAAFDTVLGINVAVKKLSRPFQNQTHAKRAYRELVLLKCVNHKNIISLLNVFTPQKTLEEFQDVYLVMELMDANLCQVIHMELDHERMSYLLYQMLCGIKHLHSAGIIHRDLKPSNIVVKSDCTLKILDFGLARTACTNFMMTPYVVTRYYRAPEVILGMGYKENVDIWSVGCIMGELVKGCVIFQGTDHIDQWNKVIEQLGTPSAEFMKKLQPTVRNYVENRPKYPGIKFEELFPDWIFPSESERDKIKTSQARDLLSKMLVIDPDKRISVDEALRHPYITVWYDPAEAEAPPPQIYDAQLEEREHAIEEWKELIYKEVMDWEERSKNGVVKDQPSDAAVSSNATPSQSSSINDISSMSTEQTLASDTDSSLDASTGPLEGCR
Experiment [17] has the same target. As to conditions: at 1 µM.
In experiment [18] the target is Mitogen-activated protein kinase 1 (Homo sapiens) (UniProt P28482). As to conditions: at 0.1 µM.
Chain of Mitogen-activated protein kinase 1 (Homo sapiens) (P28482 whole entry): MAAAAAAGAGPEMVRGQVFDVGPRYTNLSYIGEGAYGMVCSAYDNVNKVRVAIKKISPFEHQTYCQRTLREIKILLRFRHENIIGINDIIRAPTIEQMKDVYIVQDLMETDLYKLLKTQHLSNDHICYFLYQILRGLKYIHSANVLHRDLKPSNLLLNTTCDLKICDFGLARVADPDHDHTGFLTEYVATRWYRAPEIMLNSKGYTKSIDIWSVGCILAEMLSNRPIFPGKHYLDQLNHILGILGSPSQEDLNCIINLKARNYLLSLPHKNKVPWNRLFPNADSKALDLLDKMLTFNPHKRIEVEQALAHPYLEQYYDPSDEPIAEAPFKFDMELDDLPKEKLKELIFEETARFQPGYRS
The target is the same in experiment [19]. The following applies: at 1 µM.
Experiment [20] concerns the target Mitogen-activated protein kinase 3 (Homo sapiens) (UniProt P27361). As to conditions: at 0.1 µM.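 Also: each value is a mean inhibition figure.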

Chain of Glycogen synthase kinase-3 beta (Homo sapiens) (P49841 whole entry, looked up): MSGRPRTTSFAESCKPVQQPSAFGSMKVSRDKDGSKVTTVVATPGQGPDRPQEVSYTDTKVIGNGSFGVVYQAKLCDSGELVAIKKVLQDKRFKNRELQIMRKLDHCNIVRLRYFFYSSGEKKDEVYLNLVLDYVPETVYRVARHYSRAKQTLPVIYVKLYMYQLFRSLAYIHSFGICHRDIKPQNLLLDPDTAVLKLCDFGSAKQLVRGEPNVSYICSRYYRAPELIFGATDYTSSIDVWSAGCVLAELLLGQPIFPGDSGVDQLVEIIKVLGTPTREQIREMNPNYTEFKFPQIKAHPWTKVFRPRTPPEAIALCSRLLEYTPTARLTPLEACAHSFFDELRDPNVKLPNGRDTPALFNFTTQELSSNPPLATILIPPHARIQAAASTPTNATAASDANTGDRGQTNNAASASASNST
Chain of Dual specificity protein kinase CLK3 (Homo sapiens) (P49761 whole entry, looked up): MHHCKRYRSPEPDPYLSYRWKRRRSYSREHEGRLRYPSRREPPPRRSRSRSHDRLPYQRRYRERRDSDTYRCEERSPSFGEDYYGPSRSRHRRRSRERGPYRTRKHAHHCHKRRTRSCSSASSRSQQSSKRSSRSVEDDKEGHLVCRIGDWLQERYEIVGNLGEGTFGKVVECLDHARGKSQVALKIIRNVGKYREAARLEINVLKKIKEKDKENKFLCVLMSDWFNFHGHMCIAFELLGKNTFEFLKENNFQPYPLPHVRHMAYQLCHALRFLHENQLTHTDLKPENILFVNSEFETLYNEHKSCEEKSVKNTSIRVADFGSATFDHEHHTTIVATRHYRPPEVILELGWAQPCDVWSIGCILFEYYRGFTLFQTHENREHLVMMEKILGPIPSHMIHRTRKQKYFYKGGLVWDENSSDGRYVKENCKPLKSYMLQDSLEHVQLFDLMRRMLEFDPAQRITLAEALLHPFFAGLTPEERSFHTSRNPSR
Chain of Mitogen-activated protein kinase 3 (Homo sapiens) (P27361 whole entry): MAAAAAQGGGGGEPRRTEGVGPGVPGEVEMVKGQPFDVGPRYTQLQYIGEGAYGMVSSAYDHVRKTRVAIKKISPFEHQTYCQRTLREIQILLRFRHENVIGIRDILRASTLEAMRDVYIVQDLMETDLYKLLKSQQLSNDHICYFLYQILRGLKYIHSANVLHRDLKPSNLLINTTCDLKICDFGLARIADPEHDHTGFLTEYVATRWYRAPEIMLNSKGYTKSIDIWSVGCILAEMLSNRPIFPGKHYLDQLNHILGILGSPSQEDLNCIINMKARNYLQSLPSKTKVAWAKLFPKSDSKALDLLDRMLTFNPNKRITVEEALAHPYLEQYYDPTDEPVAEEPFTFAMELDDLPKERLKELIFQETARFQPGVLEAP

With `CS(=O)(=O)Nc1ccc(N/C=C2\C(=O)Nc3ccccc32)cc1`, the inhibition in [1] is 1.06%; in experiment [2] it was 0.92%; in experiment [3], 10.4%; in experiment [4], 3.56%; in [5], 13.9%; in experiment [6], -1.66%. Besides, the inhibition in experiment [7] is -0.97%; in [8], 7.94%; in experiment [9], 19.6%; in experiment [10] it was 6.71%; in experiment [11], 17.2%; in experiment [12] it was -1.53%. For the same compound, the inhibition in experiment [13] is 3.36%; in experiment [14], 0.6%; in experiment [15], 4.82%; in [16] it was 0.25%; in [17] it was 5.63%; in experiment [18] it was -4.34%. Moreover, the inhibition in experiment [19] is -2.51%; in experiment [20] it was -0.36%.

For `COc1cccc(-n2ncc3c(N/N=C/c4cccc(F)c4)ncnc32)c1`, the inhibition in experiment [1] was -0.14%; in [2], 2.01%; in experiment [3], 25.9%; in [4], -1.44%; in experiment [5], 14.9%; in experiment [6], 4.29%. Also, the inhibition was 16.8% in [7]; 54.5% in [8]; 75.2% in experiment [9]; 44.7% in experiment [10]; 72.7% in experiment [11]; -2.11% in experiment [12]. For the same compound, the inhibition in [13] is 20.6%; in [14], 0.87%; in experiment [15] it was 21.3%; in experiment [16] it was 1.23%; in experiment [17], 4.69%; in [18], 1.94%. Besides, the inhibition in [19] turned out to be 3.29%; in [20] it was 1.61%.

As to `O=C1NC(=O)C(N2CCc3ccccc32)=C1c1ccc(Cl)cc1`, the inhibition in experiment [1] was determined as 2.44%; in experiment [2] it was 3.12%; in experiment [3] it was 4.67%; in [4] it was 0.13%; in experiment [5], 1.08%; in experiment [6], 3.3%. Besides, the inhibition was 3.36% in experiment [7]; 3.79% in experiment [8]; 14% in [9]; 0.01% in experiment [12]; 1.33% in experiment [13]; -0.41% in [14]. Further, the inhibition in experiment [15] was 2.92%; in experiment [16], 3.51%; in experiment [17] it was 5.32%; in [18] it was 3.12%; in [19], 5.91%; in experiment [20], 5.26%.

With `Nc1ncnc2occ(-c3ccc(NC(=O)Nc4cccc(C(F)(F)F)c4)cc3)c12`, the inhibition in [2] was 3.42%; in experiment [3], 6.79%; in experiment [4], -0.28%; in [5] it was 1.94%; in [6], 3.2%; in experiment [7], 2.85%. In addition, the inhibition was 3.15% in experiment [8]; 9.54% in experiment [9]; 2.89% in [10]; 11% in [11]; 5.73% in experiment [12]; 37.4% in [13]. Further, the inhibition amounted to 67.4% in [14]; 78.3% in [15]; 3.31% in experiment [16]; 14.5% in [17]; 4.78% in experiment [18]; 6.77% in experiment [19]. The inhibition in experiment [20] was found to be 4.22%.

On to `CNC(=O)c1cncc(/C=C/c2c(Cl)cccc2Cl)c1`, for which the inhibition is -3.4% in experiment [1]; -1.12% in experiment [2]; -1.12% in [3]; -1.13% in experiment [4]; 3.55% in experiment [5]; 3.17% in experiment [6]. Also, the inhibition in [7] is 6.98%; in experiment [8], -0.55%; in experiment [9], 3.81%; in experiment [10] it was -1.21%; in [11] it was 1.92%; in experiment [12], -2.63%. The inhibition is 4.11% in experiment [13]; 1.25% in [14]; 7.87% in experiment [15]; 4.08% in experiment [16]; 10.1% in [17]; 5% in [18]. The values for the inhibition in [19] and in experiment [20] were 4.6% and 5.34%, respectively.

As for `COc1cc2ncn(-c3cc(OCc4ccccc4Cl)c(C(N)=O)s3)c2cc1OC`, the inhibition in experiment [1] stood at 4.39%; in [2] it was 0.59%; in experiment [3] it was 4.21%; in experiment [4], 1.28%; in experiment [5] it was 0.48%; in experiment [6] it was 0.19%. Moreover, the inhibition in experiment [7] is 2.53%; in experiment [8], 2.18%; in experiment [9], 9.18%; in experiment [10], 1.21%; in experiment [11], 9.93%; in experiment [12] it was 0.06%. The inhibition in [13] is 5.3%; in experiment [14] it was 7.28%; in experiment [15] it was 45.1%; in experiment [16], 2.23%; in experiment [17], 4.49%; in [18], 0.95%. Moreover, the results for the inhibition in experiment [19] and in experiment [20] were 1.08% and -0.15%, respectively.

For `CC1=C(C(=O)Nc2ccc3[nH]ncc3c2)C(c2ccc3ccccc3c2)CC(=O)N1` (configuration not stated), the inhibition in [1] worked out at 4.72%; in [2] it was 3.4%; in experiment [3] it was 5.32%; in experiment [4] it was 2.6%; in [5], 3.67%; in experiment [6], 0.96%. Further, the inhibition in experiment [7] came to 1.61%; in [8], 2.64%; in experiment [9], 5.8%; in experiment [10], 2.72%; in experiment [11], 7.81%; in experiment [12] it was 1.49%. For the same compound, the inhibition in experiment [13] was 4.61%; in [14], 1.02%; in [15], 4.03%; in experiment [16], 0.73%; in experiment [17], 2.65%; in [18], 5.52%. The inhibition worked out at 39.5% in experiment [19] and 3.92% in [20].

In the case of `COc1ccc(COc2ccc(Cc3cnc(N)nc3N)cc2OC)cc1`, the inhibition was -0.53% in [1]; 1.44% in [2]; 0.52% in [3]; 4% in experiment [4]; 2.57% in experiment [5]; -0.01% in [6]. For the same compound, the inhibition in [7] is 0.42%; in [8] it was 1.37%; in experiment [9] it was 0.34%; in experiment [10], 0.96%; in [12] it was -1.6%; in [13], 0.13%. In addition, the inhibition in experiment [14] is 2.52%; in experiment [15], 4.49%; in experiment [16] it was 0.2%; in experiment [17], 0.51%; in experiment [18] it was -1.03%; in experiment [19], -0.13%. The inhibition in experiment [20] is 0.6%.

In the case of `CN(C)c1cc2c(Nc3ccc4nc(Cc5ccccc5)[nH]c4c3)ncnc2cn1`, the inhibition in experiment [1] is 3%; in [2], 4.46%; in experiment [3], 6.18%; in experiment [4] it was 1.66%; in [5], 2.67%; in [6] it was 3.79%. Moreover, the inhibition in experiment [7] turned out to be 5.25%; in [8] it was 2.41%; in experiment [9], 4.97%; in experiment [10], 1.6%; in experiment [11], 2.68%; in [12] it was 0.23%. The inhibition was determined as 2.19% in [13]; 2.51% in experiment [14]; 4.06% in experiment [15]; 10.2% in experiment [16]; 1.8% in experiment [17]; 4.86% in experiment [18]. For the same compound, the inhibition in [19] was 6.26%; in experiment [20] it was 3.48%.

In the case of `O=C1NC(=O)C(c2cccc(Cl)c2)=C1Nc1ccc(O)c(Cl)c1`, the inhibition in experiment [1] worked out at 5.01%; in experiment [2] it was 2.08%; in experiment [3], 17.3%; in experiment [4] it was 1.51%; in experiment [5], 8.29%; in experiment [6], 1%. Moreover, the inhibition was 0.69% in experiment [7]; -2.68% in experiment [12]; 1.28% in experiment [13]; -1.68% in experiment [14]; 0.62% in experiment [15]; 3.34% in experiment [16]. Besides, the inhibition is 1.38% in experiment [17], -0.66% in experiment [18], 1.91% in experiment [19] and 2.05% in experiment [20].

With `COc1cc2ncn(-c3cc(O[C@@H](C)c4ccccc4Cl)c(C(N)=O)s3)c2cc1OC`, the inhibition in experiment [1] is 2.08%; in experiment [2] it was 4.47%; in experiment [3], 8.19%; in experiment [4], -0.84%; in experiment [5], 5.29%; in [6], 2.62%. The inhibition in experiment [7] was 3.36%; in experiment [8], 3.02%; in [9] it was 6.38%; in [10] it was 2.25%; in experiment [11] it was 5.97%; in experiment [12], -0.99%. The inhibition was found to be 4.95% in [13]; 2.88% in experiment [14]; 22.1% in [15]; 2.45% in experiment [16]; 8.24% in experiment [17]; 5.66% in [18]. Besides, the inhibition turned out to be 6.55% in experiment [19] and 4.78% in [20].
